In the library only some 3.9% were active in any assay of this set; here they are far more common.
BoNT A protease: BoNT A light chain protease inhibition. inhibition, % at 10 µM. 0.17% of 360,000 active. multiplex microsphere protease substrate cleavage, flow cytometry
BoNT-F LC inh: inhibitors of Botulinum neurotoxin F light chain protease; Multiplex microsphere protease cleavage assay, flow cytometry; inhibition, % at 10 µM; 0.22% of 360,000 active; in the data active = inhibition above about 35%, passing the limit was not always enough; inconclusive = no clear call, values can overlap the other calls
Autofluor counter: flagged as autofluorescent in microsphere protease counterscreen. fluorescence intensity (concentration not given with the values). 3.1% of 360,000 active. compound autofluorescence counterscreen, microsphere flow cytometry; stronger effect = higher value; in the data active = fluorescence intensity above about 16000; inconclusive = no clear call, values can overlap the other calls
VHR inh abs: blocks human VHR1 dual specificity phosphatase; inhibition, % at 13.3 µM; AID 1654; P51452; 0.52% of 290,000 active; recombinant VHR phosphatase, pNPP absorbance; in the data active = inhibition above about 50%
3CLpro inhibitor: SARS-CoV 3CLpro protease inhibition. recombinant SARS-CoV 3CLpro, quenched FRET peptide cleavage. inhibition, % at 6 µM. P0C6X7. AID 1706. 0.14% of 290,000 active; in the data active = inhibition above about 12%
Anthrax LF prot: inhibitors of Bacillus anthracis lethal factor protease; inhibition, % at 10 µM; multiplex microsphere protease cleavage assay, LF; 0.12% of 360,000 active; P15917; AID 588501
Numbers stand for hits. Cut-off read from the data, not from the text of the source, unless noted: active = inhibition above about 30%; inconclusive = no clear call, values can overlap the other calls; inactive = below that.

How did CCOc1ccc(C2=Nn3c(nnc3-c3ccc(OC)cc3)SC2)cc1 do in these assays?
BoNT A protease: inactive; BoNT-F LC inh: inactive; Autofluor counter: 17851; VHR inh abs: inactive; 3CLpro inhibitor: inactive; Anthrax LF prot: inactive

Results for COc1ccc(CCNC(=O)c2ccc3ccccc3n2)cc1 ?
BoNT A protease: inactive; BoNT-F LC inh: inactive; Autofluor counter: inactive; VHR inh abs: inactive; 3CLpro inhibitor: inactive; Anthrax LF prot: inactive

How did CCOC(=O)C1CCCN(C(=O)c2cn(C)c3ccc(S(=O)(=O)N4CCCC4)cc3c2=O)C1 (configuration not stated) do in these assays?
BoNT A protease: inconclusive; BoNT-F LC inh: inactive; Autofluor counter: 21667; VHR inh abs: inactive; 3CLpro inhibitor: inactive; Anthrax LF prot: inactive

What do the screens show for `O=C1N(c2ccc(Cl)c(Cl)c2)CN(Cc2ccccc2)CN1n1cnnc1`?
BoNT A protease: inactive; BoNT-F LC inh: inactive; Autofluor counter: 17448; VHR inh abs: inactive; 3CLpro inhibitor: inactive; Anthrax LF prot: inactive

How did O=C(Cn1nc(C(F)(F)F)c2c1CCC2)Nc1ccccc1C(F)(F)F do in these assays?
BoNT A protease: inactive; BoNT-F LC inh: inactive; Autofluor counter: inactive; VHR inh abs: inactive; 3CLpro inhibitor: inactive; Anthrax LF prot: inactive

What do the screens show for `CCn1cc(C(=O)NCCC(=O)NCCCO)c(=O)c2cc3c(cc21)OCO3`?
BoNT A protease: inactive; BoNT-F LC inh: inactive; Autofluor counter: inactive; VHR inh abs: inactive; 3CLpro inhibitor: inactive; Anthrax LF prot: inactive

How did COc1ccc(-n2nc(C)c3onc(C)c3c2=O)cc1 do in these assays?
BoNT A protease: inactive; BoNT-F LC inh: inactive; Autofluor counter: inactive; VHR inh abs: inactive; 3CLpro inhibitor: inactive; Anthrax LF prot: inactive

Results for Cc1cc(Nc2ccccc2)nc(-c2ccccc2O)n1 ?
BoNT A protease: inactive; BoNT-F LC inh: inactive; Autofluor counter: inactive; VHR inh abs: inactive; 3CLpro inhibitor: inactive; Anthrax LF prot: inactive

Results for COCCN1C(=O)C(=O)/C(=C(/O)c2ccc(S(=O)(=O)N3CCOCC3)cc2)C1c1cccc([N+](=O)[O-])c1 (configuration not stated) ?
BoNT A protease: inactive; BoNT-F LC inh: inactive; Autofluor counter: inactive; VHR inh abs: inactive; 3CLpro inhibitor: inactive; Anthrax LF prot: inactive

Results for COc1ccc(-c2nsc(C(=O)N(c3ccc(F)cc3)C(C(=O)NC3CCCC3)c3ccc(OC)cc3)c2N)cc1 (configuration not stated) ?
BoNT A protease: inactive; BoNT-F LC inh: inactive; Autofluor counter: 23904; VHR inh abs: inactive; 3CLpro inhibitor: inactive; Anthrax LF prot: inactive

How did O=C(Nc1cccc(F)c1)c1c(O)c2ccccc2[nH]c1=O do in these assays?
BoNT A protease: inactive; BoNT-F LC inh: inconclusive; Autofluor counter: inactive; VHR inh abs: 50; 3CLpro inhibitor: inactive; Anthrax LF prot: inactive

What do the screens show for `Cc1csc2ncnc(N3CCN(C(=S)Nc4ccc(F)cc4F)CC3)c12`?
VHR inh abs: inactive; 3CLpro inhibitor: inactive

Results for CCCSC1=C(C#N)C(c2ccc(OC)cc2)C2=C(CC(C)(C)CC2=O)N1 (configuration not stated) ?
BoNT A protease: inactive; BoNT-F LC inh: inactive; Autofluor counter: inactive; VHR inh abs: inactive; 3CLpro inhibitor: inactive; Anthrax LF prot: inactive

How did CCSc1nnc(-c2cccc(S(=O)(=O)N(CC)CC)c2)n1Cc1ccccc1 do in these assays?
BoNT A protease: inconclusive; BoNT-F LC inh: inactive; Autofluor counter: inactive; VHR inh abs: inactive; 3CLpro inhibitor: inactive; Anthrax LF prot: inactive

What do the screens show for `CC(C)c1ccc(-c2nnn(CCC(=O)O)n2)cc1`?
BoNT A protease: inactive; BoNT-F LC inh: inactive; Autofluor counter: 16264; VHR inh abs: inactive; 3CLpro inhibitor: inactive; Anthrax LF prot: inactive

How did CN(C)S(=O)(=O)c1cccc(-c2cn3cc(Cl)ccc3n2)c1 do in these assays?
BoNT A protease: inactive; BoNT-F LC inh: inactive; Autofluor counter: 17034; VHR inh abs: inactive; 3CLpro inhibitor: inactive; Anthrax LF prot: inactive

Results for Cc1ncc2c(c1OC(=O)c1ccccc1)COC(C)(C)OC2 ?
BoNT A protease: inconclusive; BoNT-F LC inh: inactive; Autofluor counter: 23118; VHR inh abs: inactive; 3CLpro inhibitor: inactive; Anthrax LF prot: inactive

What do the screens show for `Cc1ccc(N=c2c([N+](=O)[O-])nn(-c3ccccc3)n2O)c(C)c1`?
BoNT A protease: inactive; BoNT-F LC inh: inactive; Autofluor counter: 17460; VHR inh abs: inactive; 3CLpro inhibitor: inactive; Anthrax LF prot: inactive

Source: PubChem (several laboratories)
